# Assay outcomes deposited in PubChem BioAssay by Broad Institute.
# Most compounds without a hit are left out; they make up all but 0.57% or so of the library.
# Mtb BioA inh = inhibitors of Mycobacterium tuberculosis BioA enzyme; purified M. tuberculosis BioA enzyme, plate reader; inhibition, % at 9.99 µM; 360,000 compounds, 0.096% hits; AID 602481; in the data active = inhibition above about 40%
# PrP 5UTR inh = inhibition of PrP 5' UTR reporter expression | 340,000 compounds, 0.35% hits | inhibition, % (concentration not given with the values) | AID 488862 | cell-based PrP 5' UTR mRNA reporter, plate reader; in the data active = inhibition above about 52%; note: 0 = median of the neutral control wells
# TcdB GH inh = inhibitors of Clostridioides difficile toxin B glycohydrolase | P18177 | TcdB glycohydrolase enzymatic assay, plate reader | inhibition, % at 9.99 µM | 350,000 compounds, 0.24% hits | AID 652162; in the data active = inhibition above about 10%
# Yp Topo-I inh = Y. pestis Topo-I inhibition via cleavage products | Y. pestis Topo-I cleavage product accumulation, plate reader | activity, % at 10 µM | 360,000 compounds, 0.064% hits; in the data active = activity above about 50%, passing the limit was not always enough
# Active calls of the source: *; · = not tested or not shown; ! = not active in a repeat.
SMILES,Mtb BioA inh,PrP 5UTR inh,TcdB GH inh,Yp Topo-I inh
CCC(=O)Nc1ccc2c(c1)C(=O)N(C)C[C@@H](OC)[C@H](C)CN(C(=O)C1CC1)[C@H](C)CO2,1,·,1,·
COc1ccc(OCCc2nnc(N)s2)cc1,-2,-16,·,7
COC(=O)/C=C/c1ccccc1S(=O)(=O)N(Cc1ccccc1)Cc1ccco1,-5,-22,·,57*
S=c1nc(-c2cccc(Cl)c2)[nH][nH]1,·,-37,14*,4
Cc1noc(C)c1NC(=O)N(C)C[C@@H]1Oc2ccc(NC(=O)C3CCCCC3)cc2C(=O)N([C@@H](C)CO)C[C@H]1C,9,-23,13*!,-6
C[C@@H]1CN([C@@H](C)CO)C(=O)c2cc(NC(=O)Nc3ccc(F)cc3)ccc2O[C@@H](C)CCCCO[C@H]1CN(C)Cc1ccccc1,0,·,1,·
C[C@H](CO)N1C[C@H](C)[C@@H](CN(C)C(=O)Nc2ccc(C(F)(F)F)cc2)Oc2c(cccc2N(C)C)C1=O,2,0,14*,21
CN1c2ccc(-c3ccc(F)cc3)cc2[C@@H]2[C@@H](CCN2C(=O)c2ccc(F)cc2)[C@H]1CO,·,·,0,·
COc1ccc(C(=O)Nc2ccc3c(c2)OC[C@H](C)N(C(C)=O)C[C@H](C)[C@H](OC)CN(C)C3=O)cc1,4,·,-1,·
O=C(Nc1ncc([N+](=O)[O-])s1)c1ccc2c(c1)OCO2,2,69*,2,-2
O=c1[nH]nc(-c2ccc(F)cc2)cc1Cc1ccccc1,·,-24,10*,18
COc1ccccc1N(CC(=O)NCCSc1ccccc1)S(=O)(=O)c1ccccc1,-1,-28,2,57*
C[C@@H]1CN([C@@H](C)CO)C(=O)c2cccc(NS(=O)(=O)c3cn(C)cn3)c2O[C@H]1CN(C)Cc1ccc(C(=O)Nc2ccccc2N)cc1,·,·,-1,·
CCC(=O)Nc1ccc2c(c1)OC[C@@H](C)N(Cc1cccc(F)c1)C[C@H](C)[C@H](OC)CN(C)C2=O,6,·,-1,·
COc1cc(-c2n[nH]c(=S)n2/N=C/c2cccn2C)cc(OC)c1OC,·,-27,11*,3
COc1cc2c(c(OC)c1OC)-c1ccc(OC)c(=O)cc1C(NC(C)=O)CC2 (stereo unspecified),0,63*,1,-5
O=C(C[C@H]1C[C@H]2c3cc(NC(=O)Nc4ccccc4)ccc3O[C@H]2[C@H](CO)O1)NCc1ccccn1,-2,·,·,·
O=C(O)COc1ccccc1/C=C1\SC(=O)N(Cc2ccc(F)cc2)C1=O,2,-2,3,-8
COc1ccccc1C(=O)Nc1cccc(Oc2c(F)c(F)c(F)c(F)c2F)c1,-2,-14,13*,16
Cc1nn(C)cc1-c1n[nH]c(=S)n1-c1ccc(F)cc1,·,-14,10*,5
Cc1cccc(-n2c(=O)c3ccccc3n3c(=S)[nH]nc23)c1C,0,-19,12*,8
C[C@H]1CN([C@@H](C)CO)C(=O)c2cc(NC(=O)CCC(F)(F)F)ccc2O[C@@H]1CN(C)C(=O)Nc1ccc2c(c1)OCO2,-2,·,-1,·
CCCC(=O)N1N=C(c2ccccc2)CC1c1cn(C)c2ccccc12 (stereo unspecified),-2,-23,·,56*
C[C@H](CO)N1C[C@H](C)[C@H](CN(C)Cc2cccc(F)c2)Oc2ncc(-c3ccccc3F)cc2C1=O,4,·,-2,·
COc1cc2ccccc2cc1C(=O)OCC(=O)N(CC(C)C)c1c(N)n(Cc2ccccc2)c(=O)[nH]c1=O,-3,-21,2,71*
SMILES,Mtb BioA inh,PrP 5UTR inh,TcdB GH inh,Yp Topo-I inh
O=C1CCCC2=C1Sc1ccccc1N2,6,-14,10*,3
CC(=O)c1c(C)[nH]c(C(=O)COC(=O)CCSc2ccccc2)c1C,0,-11,1,-3
O=C(N/N=C/C(Cl)=C\c1ccccc1)c1cnccn1,45*,-15,·,-7
C[C@H](CO)N1C[C@H](C)[C@H](CN(C)Cc2ccc(Oc3ccccc3)cc2)Oc2ncc(-c3cncnc3)cc2C1=O,0,·,0,·
CCCCNC(=O)C1CCN(S(=O)(=O)c2c(C)noc2/C=C\c2ccc(OC)cc2)CC1,-5,-7,85*,20
C[C@H]1CN([C@@H](C)CO)S(=O)(=O)c2ccc(C#CC3CC3)cc2O[C@@H]1CN(C)C(=O)C1CCCCC1,0,·,·,·
CCC(=O)N1CC[C@@H]2[C@H]1c1cc(-c3ccccc3)ccc1N(C)[C@H]2CO,8,·,12*,·
O=C(c1ccccn1)N1CC2(C1)[C@H](c1ccccc1)[C@@H](CO)N2C(=O)C1CCC1,·,·,1,·
O=C(O)c1ccc(-c2ccc(O)c(F)c2)cc1,-3,0,18*,2
